Measured values: ChEMBL document CHEMBL3433997, “St. Jude Leishmania screening dataset” (2016)

Biological target: Solute carrier family 2, facilitated glucose transporter member 1 (Homo sapiens) (UniProt P11166)
Experiment: ST_JUDE_LEISH: Cytotoxicity at 2uM final concentration against transgenic Leishmania Mexicana promastigotes LmGLUT1 that are glucose transport deficient and complemented with the human glucose transporter GLUT1. Activity is measured by DNA content using SYBR green in vitro
Type: functional

Solute carrier family 2, facilitated glucose transporter member 1 (Homo sapiens), sequence (P11166 whole entry): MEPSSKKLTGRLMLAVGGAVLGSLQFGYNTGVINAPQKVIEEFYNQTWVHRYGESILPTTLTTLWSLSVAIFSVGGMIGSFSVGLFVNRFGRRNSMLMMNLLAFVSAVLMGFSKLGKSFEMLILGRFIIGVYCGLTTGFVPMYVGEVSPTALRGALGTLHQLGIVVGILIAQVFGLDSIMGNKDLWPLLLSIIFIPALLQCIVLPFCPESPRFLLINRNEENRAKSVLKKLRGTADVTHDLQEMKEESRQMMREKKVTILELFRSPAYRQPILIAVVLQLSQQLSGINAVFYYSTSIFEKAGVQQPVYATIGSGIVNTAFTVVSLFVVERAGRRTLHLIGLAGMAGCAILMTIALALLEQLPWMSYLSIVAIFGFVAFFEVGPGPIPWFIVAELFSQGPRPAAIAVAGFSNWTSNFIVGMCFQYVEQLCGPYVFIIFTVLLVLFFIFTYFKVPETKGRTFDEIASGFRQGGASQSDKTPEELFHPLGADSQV

SMILES | inhibition [%]
COc1ccc(-c2ccc(NC(=O)c3ccc(C#N)cc3)c(F)c2)cc1CN(C)CCN(C)C | 0.85
O=C(Nc1ccc(F)cc1)N1CCCN(c2ccnc3cc(Cl)ccc23)CC1 | 0.02
Cc1cccc2nc(-c3cccc(-c4cccc(NC(=O)COc5ccccc5C(N)=O)c4)c3)[nH]c12 | -0.32
O=C(CSc1nc(-c2ccccc2Cl)ns1)Nc1cccc(F)c1 | -0.07
OCCNc1nc(Nc2cccc(O)c2)nc2ccccc12 | 4.65
CCc1cc2c(cc1CC)CC(NC[C@@H](O)c1ccc(O)c3[nH]c(=O)ccc13)C2 | 1.34
CCCC(C)Nc1nc(C)cc(N[C@@H](CC(C)C)C(=O)Nc2ccc(OC)cc2)n1 (stereo not given in full) | 3.3
CC(C)c1ccc(-c2noc(SCC(=O)N(C)c3ccc(F)cc3)n2)cc1 | -1.33
COc1ccccc1NC(=O)Nc1cccc(-c2cccc(-c3nc4cc(C(F)(F)F)ccc4[nH]3)c2)c1 | -1.22
Cn1c(N)cc(-c2ccc(Br)cc2)c2c(=O)nc(N)nc1-2 | 6.75
CCCCCCCN1CC[C@@H](CCCc2ccnc3ccc(OCCN4CCOCC4)cc23)[C@@H](CC)C1 | 10.6
CCCCc1cc(NCc2ccncc2)nc(Nc2cccc(OC)c2)n1 | 21.4
FC(F)(F)Oc1ccc(-c2cnc3ccc(NCc4ccncc4)nn23)cc1 | 2.41
O=C(NC1CCC1)C1CCN(C(c2ccccc2)c2cc(F)cc(F)c2)CC1 (stereo not given) | 6.73
Cc1nc(NCc2ccccc2)cc(NCC(O)c2ccc(O)cc2)n1 (stereo not given) | 8.37
CC[C@H](NC(=O)c1c(CN2CCC(N3CCCCC3)CC2)c(-c2ccccc2)nc2c(Cl)c(O)ccc12)c1ccccc1 | 7.43
N=C1SC(=Cc2cn[nH]c2-c2ccc(F)cc2)C(=O)N1c1nccs1 | 0.88
CN(C)CCNCc1nc(-c2ccc3c(Nc4ccc(Oc5ccccc5)cc4)ccnc3c2)cs1 | -2.05
COc1ccc(C(=O)C2CCN(CCCCNC(=O)c3ccc(NC(=O)c4ccc(Cl)cc4)cc3)CC2)c(OC)c1 | 2.37
CC(=O)N(C)C1CCN(Cc2ccc(-c3ccc(-c4nc5cc(F)ccc5[nH]4)s3)cc2)C1 (stereo not given) | 8.07

SMILES | inhibition [%]
Cc1cc(C(F)(F)F)n2nc(C(=O)N(C)Cc3cncn3Cc3ccc(F)cc3)cc2n1 | 0.88
O=C(C=Cc1ccc(Cl)c(Cl)c1)NCCCCCN1CCC(CCCNS(=O)(=O)c2cccc(C(F)(F)F)c2)CC1 | 0.51
COc1ccc2nccc([C@@H](O)CN3CCC(NCc4cnc5snnc5c4)C(F)C3)c2c1 (stereo not given in full) | 0.43
COc1ccc2c(=NN=Cc3cccc(F)c3)cc(C)[nH]c2c1 | -1.29
CC(C)(C)OC(=O)NCC(=O)N(Cc1ccccc1)Cc1ccccc1 | 4.96
CC(C)c1ccc(O)cc1Nc1ccnc2ccc(C(F)(F)F)cc12 | 1.29
NC1(C(=O)O)Cc2ccc(Cl)cc2C1 (stereo not given) | 5.91
CCN1CCC(N(Cc2ccc(-c3ccc(C(F)(F)F)cc3)cc2)C(=O)CCCCn2c(CCc3cccc(F)c3F)nc(=O)c3ccccc32)CC1 | 1.08
COc1ccc(CNCCCCCCNCc2ccc(OC)c3ccccc23)c2ccccc12 | 59.7
O=C(CNC1=NCCN1)Nc1ccc(NC(=O)Nc2ccc(NC(=O)CNC3=NCCN3)cc2)cc1 | 3.51
CCc1ccc(NC(=O)c2ccc(CN3CCCN(Cc4cccc(O)c4)CC3)cc2)cc1 | -0.63
CC1(C)NC(N)=NC(=N)N1OCCCCCOc1ccccc1 | 0.42
Cc1cccc(Cn2ccc3c(N)nc(N)nc32)c1 | 4.57
COc1ccc(NC(=O)c2ccc(-c3ccc(-c4cccnc4)cc3)c(C)c2)cc1OCCN(C)C | 1.47
O=C(/C=C/c1ccc(F)c(Br)c1)NCCCCCN1CCC(c2c[nH]c3ccccc23)CC1 | 1.88
CN(C)CCN(Cc1ccccc1)c1ccc([N+](=O)[O-])cc1C(F)(F)F | 7.95
Cc1ccc(NC(=O)c2ccc(N3CCN(c4ccncc4)CC3)cn2)cc1F | 109
COc1ccc(C=NN=c2cc(C)[nH]c3ccc(C)cc23)c2ccccc12 | 0.11
O=C(NC(=S)NCc1ccncc1)c1ccccc1 | 2.06
CCCCCN1CCCC1CNS(=O)(=O)c1ccc(C(=O)Nc2ccc(C(F)(F)F)cc2)cc1 (stereo not given) | 4.05
